Assay results from PubChem BioAssay AID651820 (National Center for Advancing Translational Sciences (NCATS), 2012).
The whole screen tested about 340,000 compounds, of which about 12,000 (3.5%) were called active. Inconclusive results (about 18%) are left out. This is one part of a sample in which actives are shown more often than they occur. Values without a mark were called inactive. Calls come from the whole dose curve; as a rule, active = well fitted inhibition curve with a large enough effect; inconclusive = small, poorly fitted or top-dose-only effect, or another doubt; inactive = no such curve, though single readings can be large or run the other way.

Assay: qHTS Assay for Inhibitors of Hepatitis C Virus (HCV)
Conditions: Huh7.5.1 HCVcc-Cre infection, luciferase reporter, 44 h; series mostly up to 41.8 µM; activity change, negative = inhibition: at the top concentration
Procedure, shortened: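 Infectious HCV cell culture screen: compound-treated cells (1,000/well, pre-plated 4 h) are infected with HCVcc-Cre at roughly 0.5 moi and grown 44 h. Infection is quantified by luciferase signal after 15 min substrate incubation at room temperature.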
% is set by controls: 0 for no effect and ±100 for the full control effect; potency is the fitted concentration of half-maximal effect.

SMILES	activity change, negative = inhibition [%]	Potency
O=C(Nc1nnc(-c2ccccc2)o1)c1cc(-c2cccs2)nc2ccccc12	-12.9	
Cn1c(N)c(C(=O)COC(=O)c2cccc(S(=O)(=O)N3CCOCC3)c2)c(=O)n(C)c1=O	0.421	
CN(C)S(=O)(=O)c1ccc(Oc2ccc(S(=O)(=O)N(C)C)cc2)cc1		11.2 µM (active)
Cc1c(NC(=O)CN(C)CC(=O)Nc2ccc(F)c(F)c2F)c(=O)n(-c2ccccc2)n1C	2.52	
COc1ccc(CCNC2=C(Cl)C(=O)N(Cc3ccccc3)C2=O)cc1OC		12.6 µM (active)
COc1ccc(C(=O)OCc2cc(=O)n3ccsc3n2)cc1F	-17	
Cc1ccc(-n2c(SCC(=O)N3c4ccccc4Sc4ccccc43)nnc2-c2ccncc2)cc1	7.58	
N#C/C(=C(/O)Cc1cccc2ccccc12)c1nc2ccccc2s1	13.7	
O=C(CSc1ccccn1)N1CCN(S(=O)(=O)c2ccc(Cl)cc2)CC1	2.37	
CC(=O)Cn1cnc2c(cnn2-c2ccccc2)c1=O	-0.203	
O=C(COC(=O)CNS(=O)(=O)c1ccc(F)c(F)c1F)NC1CCCC1	14.1	
Cc1n[nH]c(=O)c2c(NC(=O)CSc3ccccc3F)oc(C)c12	-1.71	
O=C(COC(=O)c1cccc(Cl)c1)NC(=O)NCc1ccccc1	9.11	
COc1ccccc1C(=O)Nc1ccc(C)c(S(=O)(=O)N2CCCCC2)c1		7.08 µM (active)
Cc1ccc(C(=O)NNC(=O)CSc2nnc3ccccn23)cc1	-0.421	
COc1ccc(S(=O)(=O)Nc2cccc3c2O[C@H](CN(C)S(=O)(=O)c2ccc(OC)cc2)[C@@H](C)CN([C@H](C)CO)C3=O)cc1	13.2	
CCC1Nc2ncnc(N3CCN(c4ccccc4)CC3)c2N(Cc2ccc(Cl)cc2)C1=O (configuration not stated)	-52.3	
CCOC(=O)[C@@H]1[C@H]2COc3ccc(Br)cc3[C@H]2N2C(=O)N(c3ccc(C)cc3)C(=O)[C@@]12C	4.27	
Cc1ccc2nc(C)cc(N/N=C/c3ccc(F)cc3)c2c1	-29.3	
CN1CCN(c2ccc([N+](=O)[O-])c(Sc3nc4ccccc4[nH]3)c2)CC1	-7.82	
Cc1nc(C)c(-c2csc(NCCc3ccccc3)n2)s1		2.82 µM (active)
Cc1ccc(NC(=O)CCC(=O)N2CCC(c3ccccc3)=N2)cc1S(=O)(=O)N1CCCCC1	13.3	
Cc1occc1C(=O)Nc1cccc(S(=O)(=O)N2CCOCC2)c1	-4.28	

SMILES	activity change, negative = inhibition [%]	Potency
Cc1ccc(CNC(=O)c2cccc3c2C(=O)c2ccc(N4CCC(C)CC4)cc2S3(=O)=O)cc1		10 µM (active)
O=C(CCc1ccccc1Cl)Nc1ccc(S(=O)(=O)Nc2nccs2)cc1	1.35	
CCOC(=O)c1c(C)nc2c(c1C)c(=O)oc1ccccc12	11.3	
COc1ccccc1N1CCN(CC(=O)Nc2ccnn2C2CCCC2)CC1	-3.97	
O=C(COC(=O)c1ccc(F)cc1)NCC1COc2ccccc2O1 (configuration not stated)	7.78	
CCN(CC)S(=O)(=O)c1ccc(Cl)c(C(=O)NCCN2CCOCC2)c1	-1.51	
CCOc1ncccc1C(=O)Nc1ccc2c(c1)OCCO2	-22.9	
CN(CC(=O)Nc1cccc(F)c1)CC(=O)Nc1cccc([N+](=O)[O-])c1	-21.1	
O=C1/C(=C\c2ccsc2)NC(=S)N1c1ccccc1		11.2 µM (active)
Cc1cccc(C)c1OCC(O)CN1CCCCC1 (configuration not stated)	-1.28	
COC(=O)c1sccc1NC(=O)c1cc(OC)c(OC)c(OC)c1	-10.6	
Cc1ccc2nc(-c3cccnc3)c(NC3CCCC3)n2c1	-28.5	
CC(C)(C)OC(=O)N/N=C/c1cn(-c2ccccc2)nc1-c1cccnc1	-16.7	
Cc1cccc(NC(=O)c2cccc(S(=O)(=O)N3CCCC3)c2)n1	7.31	
CCN(CC(=O)Nc1cc(Cl)ccc1C)C(=O)CSCc1ccccc1	5.2	
CCCCn1c(N)c(N(CC(C)C)C(=O)c2ccc(-n3c(C)ccc3C)cc2)c(=O)[nH]c1=O	-16.9	
CC(=O)Oc1ccc(-c2nc3c(C)cccc3c(=O)o2)cc1	-18.5	
O=C(COC(=O)CSc1ccccc1)Nc1ccc(F)cc1F	-7.26	
COc1ccccc1Cn1c(=S)[nH]c2cc(C(=O)N3CCN(C)CC3)ccc2c1=O	4.3	
CC(=O)C(CC(=O)N1CCCC1)C(=O)Nc1ccc(Cl)cc1 (configuration not stated)	6.34	
CCCCc1ccc(NC(=O)CN2C(=O)NC(Cc3ccccc3)C2=O)cc1 (configuration not stated)	-11.5	
COc1ccc(-c2nn(-c3ccccc3)cc2C(=O)Nc2nccs2)cc1OC		2.51 µM (active)
CCC1(C)COC(c2ccc(OC)c(OC)c2)OC1 (configuration not stated)	10.1	

SMILES	activity change, negative = inhibition [%]	Potency
CC(C)CN(C(=O)CSc1ncnc2sccc12)C1CCS(=O)(=O)C1 (configuration not stated)	8.24	
CC(=O)c1ccc(NC(=O)c2sc3nc4n(c(=O)c3c2C)CCCCC4)cc1		11.2 µM (active)
COc1ccc2[nH]c3ccc(OC)cc3c2c1		25.1 µM (active)
Cc1cc(C(=O)COc2ccccc2Cl)c(C)n1C1CC1	-11.2	
CCN1C(=O)/C(=C\N2CCN(c3cccc(Cl)c3)CC2)SC1=S	-4.91	
Cc1ccc(NC(=O)c2cc3ccccc3o2)cc1	-10.5	
CCNC(=O)CSc1nc(-c2ccccc2)cs1	9.62	
O=C(CNC(=O)c1ccccc1F)OCC(=O)c1c[nH]c2ccccc12	7.77	
Oc1ccc2ccccc2c1N=Nc1nccs1		8.91 µM (active)
CCOC(=O)C/C(C)=N\Nc1ccc([N+](=O)[O-])cc1[N+](=O)[O-]	-10.9	
COc1ccc(-c2nc(CCNC(=O)c3ccc(Br)o3)cs2)cc1		10 µM (active)
O=C(OCC(=O)N1CCCCC1)c1ccc(OC(F)(F)F)cc1	-0.311	
CCC(C)N(C(=O)CSc1ncnc2c1cnn2-c1ccccc1)C1CCS(=O)(=O)C1 (configuration not stated)		14.1 µM (active)
CCOc1cc(NC(=O)c2ccco2)c(OCC)cc1NC(=O)COc1ccccc1	-15.5	
Cn1c(Cc2cccc3ccccc23)nnc1SCC(=O)N1CCN(c2cccc(Cl)c2)CC1		3.98 µM (active)
O=C(NCC(=O)N1CCCCCCC1)c1ccccc1Cl	12.8	
CC1CCCCC1NC(=O)COc1ccc(C#N)cc1 (configuration not stated)	11.6	
CC(=O)c1c(C)[nH]c(C(=O)OCC(=O)Nc2cc(S(=O)(=O)N3CCCCC3)ccc2C)c1C	-17.6	
COc1ccc(NC(=O)CCCNC(=O)Cn2cnc3sc4c(c3c2=O)CCCC4)cc1OC	-21	
Cn1c(=O)cc(SCC(=O)N2CCCC2)c2cc(Cl)ccc21		10 µM (active)
COc1ccc2oc(N)nc2c1	4.25	
